# An excerpt weighted towards active compounds, which were near 3.1% of everything screened.
# PP1 inh – counter-screen for PP5 inhibitors: inhibitors of human PP1-alpha; P62136; purified PP1alpha, OMFP fluorescence; inhibition, % at 6.7 µM; 320,000 tested, 0.9% active; AID 2235;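 active = inhibition above the mean inhibition of all tested compounds plus 3 SD, computed separately for each screening campaign, cut at about 15% in these data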
# Target sequence (P62136 whole entry, looked up): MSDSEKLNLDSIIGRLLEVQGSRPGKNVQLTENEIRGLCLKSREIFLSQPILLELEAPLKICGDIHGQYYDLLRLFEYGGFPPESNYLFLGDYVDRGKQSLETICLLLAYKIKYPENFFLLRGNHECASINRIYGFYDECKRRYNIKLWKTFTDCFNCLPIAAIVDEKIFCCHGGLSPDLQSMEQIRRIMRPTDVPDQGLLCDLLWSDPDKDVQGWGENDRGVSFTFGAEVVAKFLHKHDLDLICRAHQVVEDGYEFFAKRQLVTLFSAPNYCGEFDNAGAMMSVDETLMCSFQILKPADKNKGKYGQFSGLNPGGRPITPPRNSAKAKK
# PP5 primary – inhibitors of human protein phosphatase 5 (PP5); P53041; purified PP5c, OMFP substrate fluorescence; inhibition, % at 6.7 µM; 320,000 tested, 0.18% active; AID 1987;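 active = inhibition above the campaign's mean inhibition across all tested compounds plus 3 SD, cut at about 9.5% in these data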;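 also: 0% = DMSO only and 100% = 100 µM cantharidin control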
# SKKanGAS inh – SKKanGAS growth inhibition; S. pyogenes SKKanGAS, kanamycin growth, BacTiter-Glo, 6 h; inhibition, % at 7.5 µM; 300,000 tested, 1.3% active; AID 1662;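 active = mean replicate score, as percent of positive control median, at least 50; inconclusive = mean below 50 but one replicate at or above 50; inactive = mean and every replicate below 50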;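 also: strain carries kanamycin resistance gene driven by streptokinase promoter and grows in 40 µg/ml kanamycin; loss of luminescence reflects streptokinase promoter inhibition or plain growth inhibition; 0% = median of DMSO wells and 100% = positive control at its reference dose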
# Beta cell apopt – blocks beta cell apoptosis; INS-1E cytokine-induced death, ATP luminescence, 48 h; percent of positive-control rescue, neutral wells zero; protection from apoptosis, % (no concentration beside the values); 300,000 tested, 0.8% active; AID 435005;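 active = Every replicate reaches about 75%, or at least half do and their mean reaches it too, limit read from the data; inconclusive = At least half of replicates reach the limit but their mean does not; inactive = Under half of replicates reach the limit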;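 also: 0% = cytokine-treated negative control wells and 100% = positive control rescue; higher means more ATP so stronger rescue from cytokine killing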
# CSC inhib – blocks cancer stem cells; cancer stem cell-like cells viability, luminescence; inhibition, % at 7.5 µM; 300,000 tested, 1.1% active; in the data active = inhibition above about 75%; inconclusive = no clear call, values can overlap the other calls; tested in HMLE shEcad cells
# Starred values were filed as active, the others as inactive; u = inconclusive; x = not tested or not shown.
SMILES,PP1 inh,PP5 primary,SKKanGAS inh,Beta cell apopt,CSC inhib
COC(CNC(=O)c1ccc2c3c(onc13)-c1ccccc1C2=O)OC,1,3,18,58,84*
C[C@H]1COc2c(C3(N)CC3)c(F)cc3c(=O)c(C(=O)O)cn1c23,4,-1,66*,-1,-4
CC(CNC(=O)C(C)(C)C)NC(=O)C(C)(C)C (stereo not given),1,1,-2,-1,-11
O=C(Cn1cc(S(=O)(=O)Cc2ccccc2F)c2ccccc21)N1CCOCC1,-7,2,8,-6,3
CC(=O)Nc1ccc(Nc2cc(C(C)C)nc3c(-c4ccccc4)c(C)nn23)cc1,2,2,88*,x,84*
Cc1cccc(N=C2NN=C(c3c(C)[nH]c4ccccc34)CS2)c1,-2,4,98*,8,15
CCc1ccc(NC(=O)CSc2nncn2-c2cccnc2)cc1,3,4,18,-6,-7
COc1ccc(-c2nnc(NC(=O)c3ccc(S(=O)(=O)N4CCc5ccccc5C4)cc3)o2)cc1,1,1,94*,4,x
Cc1ccc(C=Nc2ccccc2C(N)=O)s1,4,1,-1,8,78*
O=C(N/C(=C\c1ccccc1)C(=O)N1CCCCC1)c1ccc(Br)o1,-2,2,-6,4,x
CCCCN1/C(=C/c2cccc[n+]2C)Sc2cc(NC(C)=O)ccc21,-3,3,0,25,-11
Cn1nccc1C(=O)N/N=C/c1c(O)ccc2ccccc12,2,2,35,100*,63
O=C(c1cc(COc2ccc3ncccc3c2)on1)N1CCCCCC1,-3,2,1,91*,15
COc1cc(CC(=O)OCC(=O)c2c[nH]c3ccccc23)cc(OC)c1OC,0,0,x,-6,36
CCC(Oc1ccc2c(=O)c(-c3ccccc3OC)coc2c1)C(=O)OCc1ccccc1 (stereo not given),17*,0,13,-6,-1
C[C@]12CC[C@@H]3c4ccc(O)cc4CC[C@H]3[C@@H]1CC[C@@H]2OC(=O)CCC1CCCC1,0,1,111*,8,22
Cc1ccc(NC(=O)CN(C)C(=O)Cn2ncc(Cl)c(Cl)c2=O)cc1,-7,1,-2,-6,110*
Cc1cc([N+](=O)[O-])cc(/C=N/n2c(C)nc3ccccc3c2=O)c1O,2,-2,72*,-2,7
Cc1cc(C)nc(N/N=C/C(Cl)=C/c2ccccc2)n1,-1,1,3,3,-2
O=c1cc(CSc2ccc(Cl)cc2)nc(-c2ccccn2)[nH]1,16*,-2,97*,80*,94*
O=C(NC(=O)N1CCN(c2cccc(Cl)c2)CC1)c1ccccc1,-3,-1,-3,5,58
CC(=O)c1cccc(NC(=O)C(C)OC(=O)CN2C(=O)NC(C)(C)C2=O)c1 (stereo not given),0,-4,x,-2,6
Oc1ccc(CCNc2c3ccccc3nc3ccccc23)cc1O,1,1,-2,-6,76*
CC(C)C(c1nnnn1Cc1ccc(F)cc1)N1CCN(c2ccc(O)cc2)CC1 (stereo not given),-4,2,3,x,11
CCCNC(=O)NC(=O)CSc1nncs1,-2,1,8,-7,x
SMILES,PP1 inh,PP5 primary,SKKanGAS inh,Beta cell apopt,CSC inhib
CCCOc1cccc(C(=O)NCCNC(=O)c2cnccn2)c1,2,1,-3,0,x
CC(C)C[C@H](NC(=O)c1[nH]cnc1C(=O)N[C@@H](C)C(=O)OCc1ccccc1)C(=O)OCc1ccccc1,x,x,x,-1,x
N#Cc1ccc(-c2csc(NNC(=O)c3ccc(Br)cc3)n2)cc1,4,2,24,78*,9
Cc1cccc(NCc2ccc(O)c3ncccc23)c1,3,0,-2,6,33
CN1CCN(c2ccc(CNS(=O)(=O)c3ccsc3)cc2)CC1,-6,-2,-9,2,36
Cc1ccc(/C=N/NC(=O)c2ccncc2)cc1,-2,2,-2,0,-7
CSc1nnc(N2C(=O)C(O)=C(C(=O)c3ccco3)C2c2ccccc2)s1 (stereo not given),3,-1,4,-6,-13
COCCCNC(=O)c1c(N)n(-c2cccc(S(N)(=O)=O)c2)c2nc3ccccc3nc12,-2,5,21,-5,2
Cc1c(O)nc(SCC(=O)Nc2ccc3c4c(cccc24)CC3)n(-c2ccccc2)c1=O,0,-3,26,-8,13
